The panel holds about 79,000 compounds, 15% with a hit somewhere; the sample as a whole holds those more often. Calls of active or inactive are those of the source. Rule as the data show it: active = growth inhibition above about 70%; inactive = the rest.
Key:
[1] = NCI Yeast Anticancer Drug Screen. Data for the mec2-1 strain (AID 157); details: S. cerevisiae mec2-1 strain, hits give high values
Outline: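 Yeast mec2-1 mutant treated with compound. Readout: growth inhibition vs vehicle controls.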

[2] = NCI Yeast Anticancer Drug Screen. Data for the rad14 strain (AID 159);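 also: 0% = growth of vehicle-treated control cultures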; details: S. cerevisiae rad14 strain growth inhibition, hits give high values
Outline: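 Yeast cells carrying a defined DNA-repair defect were exposed to compounds, and growth inhibition was calculated relative to vehicle-treated control cultures.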

[3] = NCI Yeast Anticancer Drug Screen. Data for the sgs1 mgt1 strain (AID 161);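 also: 0% = growth of cultures given vehicle only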; details: S. cerevisiae sgs1 mgt1 strain, hits give high values
Outline: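 Test agents were incubated with a DNA-repair-mutant yeast strain. Growth was then read and compared against vehicle-treated controls.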

[4] = NCI Yeast Anticancer Drug Screen. Data for the CLN2oe strain (AID 163);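 also: 0% = growth of vehicle-only control cultures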; details: S. cerevisiae CLN2oe strain, hits give high values
Outline: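 Read-out: yeast growth inhibition, expressed relative to vehicle-only controls. The strain bears an engineered cell-cycle alteration.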

[5] = NCI Yeast Anticancer Drug Screen. Data for the cln2 rad14 strain (AID 165);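 also: 0% = growth equal to vehicle treated cultures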; details: S. cerevisiae cln2 rad14 strain, hits give high values
Outline: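 cln2 rad14 yeast strain; compound exposure; growth inhibition read vs vehicle controls.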

[6] = NCI Yeast Anticancer Drug Screen. Data for the bub3 strain (AID 167); details: S. cerevisiae bub3 mutant strain, hits give high values
Outline: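 Compounds were applied to a genetically altered yeast strain carrying a cell-cycle control defect. Growth inhibition was scored against vehicle-treated controls.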

[7] = NCI Yeast Anticancer Drug Screen. Data for the wt2 strain (AID 169);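 also: 0% = growth of vehicle-treated yeast cultures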; details: S. cerevisiae wt2 strain growth inhibition, hits give high values
Outline: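 Read-out: growth inhibition versus vehicle-treated control cultures after compound exposure of the yeast strain.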

[8] = NCI Yeast Anticancer Drug Screen. Data for the mlh1 strain (AID 171);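 also: 0% = growth of vehicle-treated control cultures of the same strain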; details: S. cerevisiae mlh1 strain growth inhibition, hits give high values
Outline: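 Read-out: growth inhibition versus vehicle controls. Strain: engineered yeast with a defined DNA repair or cell cycle defect, compound-treated.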

[9] = NCI Yeast Anticancer Drug Screen. Data for the sgs1 strain (AID 173);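 also: 0% = growth of vehicle-only control cultures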; details: S. cerevisiae sgs1 mutant, hits give high values
Outline: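 Read-out: yeast growth inhibition relative to vehicle controls, following compound exposure of a strain with a defined DNA repair/cell cycle alteration.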

[10] = NCI Yeast Anticancer Drug Screen. Data for the mlh1 rad18 strain (AID 175); details: S. cerevisiae mlh1 rad18 strain growth inhibition, hits give high values
Outline: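 Yeast w/ defined DNA-repair lesions; compound exposure; growth vs vehicle controls → % inhibition.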

[11] = NCI Yeast Anticancer Drug Screen. Data for the rad18 strain (AID 177); details: S. cerevisiae rad18 mutant growth inhibition, hits give high values
Outline: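 Readout: growth inhibition vs vehicle controls. Cells: genetically altered yeast strain, DNA repair defect.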

[12] = NCI Yeast Anticancer Drug Screen. Data for the rad52 strain (AID 147);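 also: 0% = growth of vehicle-treated control cultures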; details: S. cerevisiae rad52 mutant growth inhibition, hits give high values
Outline: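 Read-out: growth inhibition versus vehicle-treated controls. Cells were a DNA repair-deficient yeast strain treated with compounds.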

[13] = NCI Yeast Anticancer Drug Screen. Data for the wt1 strain (AID 149);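 also: 0% = growth of vehicle-treated wt1 cultures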; details: S. cerevisiae wt1 strain (SPY 50644) growth inhibition, hits give high values
Outline: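 Yeast wt1 strain exposed to compounds; growth inhibition measured relative to vehicle-treated controls.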

[14] = NCI Yeast Anticancer Drug Screen. Data for the rad50EPP+ strain (AID 151);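 also: 0% = growth of vehicle-treated control cultures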; details: S. cerevisiae rad50 mutant strain, hits give high values
Outline: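 Growth inhibition read against vehicle controls in rad50EPP+ yeast, a strain altered in DNA damage repair, after compound exposure.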

[15] = NCI Yeast Anticancer Drug Screen. Data for the rad50 strain (AID 155);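 also: 0% = growth of vehicle-only cultures of the same strain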; details: S. cerevisiae rad50 strain growth inhibition, hits give high values
Outline: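 Yeast carrying a defined DNA repair defect were exposed to test compounds, and growth was compared with vehicle-treated controls to give percent inhibition.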

[16] = at 5.0 µM (retest, dose inferred, filed as 0.5)
[17] = at 50.0 µM (retest, dose inferred, filed as 5.0)

Measured: growth inhibition

NCCc1ccc(OCc2ccccc2)c(OCc2ccccc2)c1
active: [1]; at 33.0 µM 92% | [1]; [17] 96% | [1]; at 50.0 µM 91.5% | [1]; at 100.0 µM 98% | [2]; at 33.0 µM 94% | [2]; at 100.0 µM 97% | [3]; [17] 97% | [4]; at 100.0 µM 97% | [5]; [17] 82% | [6]; at 33.0 µM 87% | [6]; [17] 92% | [6]; at 100.0 µM 96% | [7]; at 33.0 µM 95% | [7]; at 100.0 µM 97% | [8]; at 33.0 µM 95% | [8]; at 100.0 µM 96% | [9]; at 33.0 µM 95% | [9]; at 100.0 µM 96% | [10]; [17] 96% | [10]; at 50.0 µM 90.2% | [11]; at 33.0 µM 91% | [11]; at 100.0 µM 94%
inactive: [1]; [16] 35% | [1]; at 11.0 µM 8% | [2]; at 1.2 µM -27% | [2]; at 3.7 µM -21% | [2]; at 11.0 µM -3% | [3]; [16] -16% | [4]; at 1.2 µM -1% | [4]; at 3.7 µM 3% | [4]; at 11.0 µM -5% | [4]; at 33.0 µM 41% | [5]; [16] 36% | [6]; at 1.2 µM 12% | [6]; at 3.7 µM 20% | [6]; [16] -17% | [6]; at 11.0 µM 35% | [7]; at 1.2 µM -15% | [7]; at 3.7 µM -12% | [7]; at 11.0 µM 37% | [8]; at 1.2 µM -38% | [8]; at 3.7 µM -12% | [8]; at 11.0 µM 43% | [9]; at 1.2 µM -8% | [9]; at 3.7 µM -5% | [9]; at 11.0 µM 51% | [10]; [16] 24% | [11]; at 1.2 µM 2% | [11]; at 3.7 µM 15% | [11]; at 11.0 µM 45%

COc1cccc2c1C(=O)c1c(O)c3c(c(O)c1C2=O)C[C@@](O)(/C(C)=N\O)C[C@@H]3OC1CC(N)C(O)C(C)O1 (stereo partly drawn)
active: [12]; at 33.0 µM 84% | [12]; at 100.0 µM 90% | [14]; at 33.0 µM 82% | [14]; at 100.0 µM 89% | [15]; at 11.0 µM 79% | [15]; at 33.0 µM 89% | [15]; [17] 93% | [15]; at 50.0 µM 91.6% | [15]; at 100.0 µM 93% | [11]; at 100.0 µM 75%
inactive: [12]; at 1.2 µM 8% | [12]; at 3.7 µM 27% | [12]; at 11.0 µM 61% | [13]; at 1.2 µM 6% | [13]; at 3.7 µM 1% | [13]; at 11.0 µM 8% | [13]; at 33.0 µM 19% | [13]; at 100.0 µM 29% | [14]; at 1.2 µM 7% | [14]; at 3.7 µM 29% | [14]; at 11.0 µM 63% | [15]; at 1.2 µM 13% | [15]; at 3.7 µM 52% | [15]; [16] 22% | [1]; at 1.2 µM -2% | [1]; at 3.7 µM 3% | [1]; [16] 0% | [1]; at 11.0 µM 14% | [1]; at 33.0 µM 27% | [1]; [17] -14% | [1]; at 50.0 µM 5.75% | [1]; at 100.0 µM 38% | [2]; at 1.2 µM 1% | [2]; at 3.7 µM 3% | [2]; at 11.0 µM 8% | [2]; at 33.0 µM 29% | [2]; at 100.0 µM 63% | [3]; [16] -5% | [3]; [17] 26% | [3]; at 50.0 µM -9.9% | [4]; at 1.2 µM -1% | [4]; at 3.7 µM 2% | [4]; at 11.0 µM 8% | [4]; at 33.0 µM 13% | [4]; at 100.0 µM 44% | [5]; [16] 3% | [5]; [17] 18% | [5]; at 50.0 µM 26.2% | [6]; at 1.2 µM -2% | [6]; at 3.7 µM 0% | [6]; [16] 35% | [6]; at 11.0 µM 5% | [6]; at 33.0 µM 25% | [6]; [17] 18% | [6]; at 50.0 µM -23.6% | [6]; at 100.0 µM 47% | [7]; at 1.2 µM 0% | [7]; at 3.7 µM 1% | [7]; at 11.0 µM 12% | [7]; at 33.0 µM 25% | [7]; at 100.0 µM 37% | [8]; at 1.2 µM 1% | [8]; at 3.7 µM -1% | [8]; at 11.0 µM 11% | [8]; at 33.0 µM 26% | [8]; at 100.0 µM 49% | [9]; at 1.2 µM 0% | [9]; at 3.7 µM 5% | [9]; at 11.0 µM 15% | [9]; at 33.0 µM 29% | [9]; at 100.0 µM 48% | [10]; [16] 9% | [10]; [17] 46% | [10]; at 50.0 µM 13.8% | [11]; at 1.2 µM 3% | [11]; at 3.7 µM 10% | [11]; at 11.0 µM 20% | [11]; at 33.0 µM 43%

— PubChem BioAssay (NCI)
